Here are results for 36 compounds from PubChem BioAssay (NCI).

Structures are written as SMILES. This is part of a sample that, as a whole, favours compounds with a hit. Of some 83,000 tested, about 20% had one in any assay.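 Values shown are percent growth following 48 h exposure of cells in 96-well plates to a single concentration of compound; below 10 was considered active.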 Values without a mark were called inactive. Active and inactive are the calls of the source.

In the assay the test system is MDA-MB-468 breast. The assay is described as follows: NCI-60 one-dose screen, 48 h (100 = growth as untreated, 0 = no growth, -100 = all killed). To be noted: 10 µM unless noted.
With `CC[C@]12C=CCN3CC[C@@]4(c5ccc(OC)cc5N(C)[C@H]4[C@@](O)(C(=O)OC)[C@@H]1OC(=O)CCC(=O)O[C@H]1CC[C@H]4[C@@H]5CCC6=CC(=O)CC[C@@H]6[C@H]5CC[C@]14C)[C@@H]32`, the growth was -30.2% [100 µM] (active).
The figure for `Nc1c(C(=O)Nc2ccccc2)sc2nc3c(cc12)CCCC3` is 31.1%.
Regarding `CC1(C)N=C(N)N=C(N)N1c1cccc(OCCOc2cccc([N+](=O)[O-])c2)c1`, the growth was 25.1%.
On to `CC1(C)C(=O)CC[C@]2(C)[C@H]3C(=O)C=C4[C@@H]5C[C@@](C)(C(=O)NCCNCCN)CC[C@]5(C)CC[C@@]4(C)[C@]3(C)CC[C@@H]12`, for which the growth is 114%.
Consider `CSc1nnc(-c2sc3nnc(-c4ccccc4)c(-c4ccccc4)c3c2O)o1`, for which the growth was 78.9%.
The figure for `CCCCC1CCc2cccc3c(SCC(=O)N(C)c4ccc(Cl)cc4)cc[n+]1c23` (stereo unspecified) is 106%; for `COc1ccc(C2=NN(c3nc(-c4ccc(OC)cc4)c(C#N)c(=O)n3C)C(=O)CC2)cc1` it is 96.2%; for `CSc1ccc(-c2cc(-c3ccc(NC(=O)CCCN4CCCC4)cc3)nc(-c3ccc(NC(=O)CCCN4CCCC4)cc3)c2)cc1` it is 14.4%.
The figure for `Nc1ncnc2c1ncn2C1OC(CO)C2OC21` (stereo unspecified) is 93.5%; for `O=C(CC(=O)c1cccc(Cl)c1)c1cccc(Cl)c1` it is 41.7%; for `C#CCOc1ccc(/C=N/Nc2nc(-c3ccc(OC)cc3)cs2)cc1` it is 45.3%.
The figure for `CCOC(=O)c1c(C)nc2c(c1N)C(=O)C(=O)N2Cc1ccc(OC)cc1` is 95%; for `O=C([O][Sn]([O]C(=O)c1ccccn1)([c]1ccccc1)[c]1ccccc1)c1ccccn1` it is -23.8% (active); for `O=C(/C=C/c1cn(-c2ccccc2)nc1-c1ccccc1)OCc1cn(-c2cccc([N+](=O)[O-])c2)nn1` it is 107%.
For `O=c1nc(NO)[nH]c(=O)n1Cc1ccccc1`, the growth was 107%.
Then `O=C(O)c1cn(C2CC2)c2cc(N3CCN(C(=O)C[n+]4cccc5ccccc54)CC3)c(F)cc2c1=O`, with 71.4%; and `Nc1nc(Nc2ccccc2SSc2ccccc2Nc2nc(N)nc(-c3cccc(Cl)c3)n2)nc(-c2cccc(Cl)c2)n1`, with 95.3%.
The figure for `OC(c1cc2c(Cl)cc(Cl)cc2c2cc(C(F)(F)F)ccc12)C1CCCCN1` (stereo unspecified) is -89.1% (active); for `O=C(NCc1ccccc1O)c1cccc2ccccc12` it is 84.9%.
The figure for `Nc1c(C(=O)Nc2ccc(Cl)cc2)sc2nc(-c3cnccn3)cc(-c3cccs3)c12` is 82%; for `CNc1ccc(Br)c2c1C(=O)c1ccccc1C2=O` it is 112%; for `Nc1c(C(=O)Nc2cccc(Cl)c2)sc2nc3c(cc12)C(O)CCC3` (stereo unspecified) it is 39.5%.
For the compound `Cn1c(=O)c2c(ncn2CC[N+](C)(C)C)n(C)c1=O`, the growth was 101%.
`COc1cccc(NC(=O)c2sc3nc4c(cc3c2N)CCCC4)c1`: the growth was 9.67% (active).
Then `C/C(=C(/c1ccc(O)cc1)c1ccc(OCCN(C)C)cc1)c1ccc(Cl)cc1`, with 22.2%.
The figure for `Cc1cccnc1NC1OC(=O)c2ccccc21` (stereo unspecified) is 103%.
Then `CC/C(=C\c1ccc(N(C)C)cc1)c1nc2ccccc2c(=O)[nH]1`, with 91.4%; and `COc1cc2ncnc(Oc3cccc(NC(=O)Nc4cc(C(C)(C)C(F)(F)F)on4)c3)c2cc1OC`, with 12.4%; and `COc1ccc(C(=O)c2sc3nc4c(c(C(F)(F)F)c3c2N)CN(C(C)=O)CC4)cc1OC`, with 83.7%.
Regarding `O=C(N/N=C\c1ccc(Cl)cc1)C(=O)N/N=C\c1ccc(Cl)cc1`, the growth is 124%.
The figure for `COc1ccc(-c2cc(-c3ccc(Cl)cc3)c(C#N)c(=O)n2Cc2ccc(C(=O)O)cc2)cc1` is 73.7%; for `Cc1ccc(-c2nc(SCC(=O)Nc3nc(-c4ccc(Cl)cc4)cs3)[nH]c(=O)c2C#N)cc1` it is 117%.
For the compound `CC(Nc1c(C#N)cnc2ccc(-c3cncc(-c4n[nH]c(=O)o4)c3)cc12)c1ccccc1` (stereo unspecified), the growth was -41.7% (active).
On to `COc1ccc(-c2nc(SCC(C)C)nc(Nc3ccccc3)c2C#N)cc1`, for which the growth was 80.7%.
Then `Nc1nc2c(c3cnccc13)C(c1cccc(Br)c1)Cc1cnccc1-2` (stereo unspecified), with -16.1% (active); and `CCc1ccc(-c2nnc(COc3ccc(-c4nc5cc(Cl)c(Cl)cc5[nH]4)cc3OC)o2)cc1`, with 76.4%.
